# According to PubChem BioAssay:
# Values joined by “and” are separate entries in the source; they are usually repeats but may differ in a detail not shown here. Equal values may be shown once. Inconclusive results are not listed. For some of these results: Potency and affinity values are given separately. Active and inactive are the calls of the source.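 Rule for the calls, unless noted: active = thallium flux through the channel raised or lowered by more than 3 SD from vehicle-only wells, actives on both sides; inactive = the rest.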
# Tests used:
# [1] = growth inhibition of DIPG glioma cells, dose response, cell-based, JHH-DIPG-1, MIPE4.0, CellTiter-Glo, qHTS (AID 1347062; cut-off not given, nearly all actives have AC50 up to about 27 µM); details: JHH-DIPG-1 viability, CellTiter-Glo ATP luminescence
# [2] = system: F380Y; test: modulators of BK channel variants, profiling panel, selectivity assay, cell-based, U2OS BacMam, thallium flux, beta subunits (AID 1259406); details: at 30 µM;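 note: initial slope of Thallos dye fluorescence rise after thallium is added; log ratio against the mean of 0.3% DMSO vehicle wells on the same plate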
# [3] = system: F380Y/beta2Delta; test: as above; details: at 30 µM
# [4] = molecular target: Calcium-activated potassium channel subunit alpha-1 (Homo sapiens) + Leucine-rich repeat-containing protein 26 (Homo sapiens) (UniProt Q12791+Q2I0M4); test: as above; details: F380Y/Slo1WT/gamma1, at 30 µM
# Calcium-activated potassium channel subunit alpha-1 (Homo sapiens) + Leucine-rich repeat-containing protein 26 (Homo sapiens), sequence (Q2I0M4 whole entry, looked up, one chain of several): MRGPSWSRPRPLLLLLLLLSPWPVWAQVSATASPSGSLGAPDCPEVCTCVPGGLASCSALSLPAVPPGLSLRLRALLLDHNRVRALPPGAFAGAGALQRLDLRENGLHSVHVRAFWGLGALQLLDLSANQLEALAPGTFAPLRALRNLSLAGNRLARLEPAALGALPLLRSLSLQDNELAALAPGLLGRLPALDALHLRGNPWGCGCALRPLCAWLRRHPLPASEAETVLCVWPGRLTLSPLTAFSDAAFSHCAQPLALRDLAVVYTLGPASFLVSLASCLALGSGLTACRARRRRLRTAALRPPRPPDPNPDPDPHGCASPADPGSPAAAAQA
# [5] = system: R275C; test: as above; details: at 30 µM
# [6] = system: R275C/beta1; test: as above; details: at 30 µM
# [7] = system: R275C/beta2Delta; test: as above; details: at 30 µM
# [8] = system: Aerobactin synthetase IucA (Klebsiella pneumoniae); test: IucA aerobactin synthetase inhibitors, biochemical, Tocris library, absorbance (AID 1345561; call rule not given here;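 note: 100% = enzyme without compound and 0% = no enzyme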); details: purified IucA enzyme assay, absorbance (OD) read-out; stronger effect = lower value;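 tested at 8 µM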
# [9] = polyglutamine-triggered caspase-3 activation inhibitors, cell-based (AID 1583); details: polyglutamine-induced caspase-3 activation, cell assay; stronger effect = higher value;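 tested at 10 µM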
# [10] = suppressors of polyQ aggregation in yeast, 75Q-TubU reporter (AID 1593); details: Yeast 75Q polyglutamine aggregation reporter
# [11] = rescue of polyQ-huntingtin neuronal dysfunction in worms, whole organism, C. elegans mechanosensory neurons, N-terminal huntingtin (AID 1599); details: touch response, stronger effect = higher value
# [12] = inhibitors of mitochondrial cytochrome c release, biochemical, purified mitochondria (AID 1603); details: stronger effect = lower value;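 note: mouse liver mitochondria challenged with calcium chloride; signal normalized to the plate average as 100%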
# [13] = inhibitors of polyQ protein aggregation (AID 1604); details: polyglutamine-induced protein aggregation inhibition assay; stronger effect = higher value; tested at 2.5 µM
# [14] = enhancers of glutamate uptake in motor neurons, MN-1 cell line (AID 1612); details: MN-1 motor neuron cells, stronger effect = higher value;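 note: tested at 1 µM final; 0% = mean of DMSO vehicle wells on each plate; positive means more glutamate uptake than control and negative means less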
# [15] = suppressors of polyglutamine aggregation in yeast, 75Q-TubH (AID 1616); details: S. cerevisiae 75Q-TubH polyglutamine aggregation suppression; stronger effect = higher value
# [16] = circadian clock period modulators, cell-based, LOPAC library, luminescence reporter (AID 2774; call rule not given here;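 note: values are relative to mean of DMSO wells on each plate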); details: circadian reporter cells, at 7 µM, actives lie on both sides
# [17] = system: Hepatitis C virus NS3 helicase; test: HCV NS3 helicase inhibitors, primary screen, biochemical, fluorescence polarization, LOPAC1280 library (AID 687035; in the data active = inhibition above about 37%); details: Purified HCV NS3 helicase, Cy5-dT15 ssDNA binding fluorescence polarization; stronger effect = higher value; concentration not given here
# [18] = Cy5 fluorescence quenching or enhancement artefacts, artefact control for HCV NS3 helicase inhibitor project, biochemical, LOPAC1280 (AID 687037; call rule not given here); details: Cy5-DNA-NS3h complex fluorescence interference counterscreen
# [19] = phospholipid biosynthesis inhibitors in animal cells, primary screen, cell-based, LOPAC library, screen 4 (AID 1347384; call rule not given here); details: phospholipid biosynthesis inhibition screen, at 10 µM
# [20] = ICB984 medulloblastoma cell growth inhibition, synergistic combos for chromothripsis tumors, cisplatin or BGB combos (AID 1671451; call rule not given here;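 note: cells exposed for 96 hours before readout; 0% = vehicle DMSO and 100% = killing by high DMSO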); details: ICB984 medulloblastoma cells, drug combinations, stronger effect = higher value
smiles,measurement,setting,value
CN1C(=O)COc2c(C(=O)NC3CN4CCC3CC4)cc(Cl)cc21 (centres undefined),outcome,[1],inactive
same,log fold change Tl+ flux,[2],0.054 (inactive)
same,log fold change Tl+ flux,[3],0.0242 (inactive)
same,log fold change Tl+ flux,[4],0.0336 (inactive)
same,log fold change Tl+ flux,[5],-0.0315 (inactive)
same,log fold change Tl+ flux,[6],0.0279 (inactive)
same,log fold change Tl+ flux,[7],-0.00752 (inactive)
CC[C@]1(O)CC[C@H]2[C@@H]3CCC4=CCCC[C@@H]4[C@H]3CC[C@@]21C,log fold change Tl+ flux,[2],0.0652 (inactive)
same,log fold change Tl+ flux,[3],-0.0162 (inactive)
same,log fold change Tl+ flux,[4],0.141 (active)
same,log fold change Tl+ flux,[5],0.0162 (inactive)
same,log fold change Tl+ flux,[6],0.231 (active)
same,log fold change Tl+ flux,[7],0.196 (active)
C#CCN(C)[C@H](C)Cc1ccccc1,outcome,[1],inactive
same,log fold change Tl+ flux,[2],0.00891 (inactive)
same,log fold change Tl+ flux,[3],-0.0258 (inactive)
same,log fold change Tl+ flux,[4],0.000386 (inactive)
same,log fold change Tl+ flux,[5],-0.00358 (inactive)
same,log fold change Tl+ flux,[6],0.0188 (inactive)
same,log fold change Tl+ flux,[7],-0.0448 (inactive)
O=C(O)C(Cl)Cl,remaining activity,[8],99.4% (inactive)
same,log fold change Tl+ flux,[2],-0.0365 (inactive)
same,log fold change Tl+ flux,[3],-0.00825 (inactive)
same,log fold change Tl+ flux,[4],-0.0139 (inactive)
same,log fold change Tl+ flux,[5],-0.098 (inactive)
same,log fold change Tl+ flux,[6],0.0188 (inactive)
same,log fold change Tl+ flux,[7],-0.00393 (inactive)
Oc1cc(Cl)ccc1Oc1ccc(Cl)cc1Cl,log fold change Tl+ flux,[2],-0.452 (active)
same,log fold change Tl+ flux,[3],-0.343 (active)
same,log fold change Tl+ flux,[4],-0.0387 (inactive)
same,log fold change Tl+ flux,[5],-0.105 (active)
same,log fold change Tl+ flux,[6],-0.254 (active)
same,log fold change Tl+ flux,[7],-0.148 (active)
COc1ccc(C(=O)N2CCCC2=O)cc1,inhibition,[9],15.7%
same,score,[10],0.89
same,rescue above control,[11],2.57
same,cytochrome c release ratio,[12],0.98
same,inhibition of aggregation,[13],60.5%
same,glutamate uptake change,[14],5.51%
same,aggregation suppression score,[15],1.16
same,period change,[16],-0.01 h (inactive)
same,inhibition,[17],-3% (inactive)
same,fluorescence ratio (interference),[18],0.9 (inactive)
same,remaining activity,[8],97.7% (inactive)
same,outcome,[1],inactive
same,outcome,[19],inactive
CCCC(C)C1(CC)C(=O)N=C(S)NC1=O (centres undefined),inhibition,[9],15.2%
same,score,[10],1.17
same,rescue above control,[11],-8.64
same,cytochrome c release ratio,[12],1.02
same,inhibition of aggregation,[13],30.6%
same,glutamate uptake change,[14],15.5%
same,aggregation suppression score,[15],0.929
CCOC(=O)c1cncn1C(C)c1ccccc1 (centres undefined),log fold change Tl+ flux,[2],-0.00492 (inactive)
same,log fold change Tl+ flux,[3],0.0219 (inactive)
same,log fold change Tl+ flux,[4],-0.00742 (inactive)
same,log fold change Tl+ flux,[5],-0.00746 (inactive)
same,log fold change Tl+ flux,[6],0.0125 (inactive)
same,log fold change Tl+ flux,[7],0.0301 (inactive)
CC(C)c1cccc(C(C)C)c1O,period change,[16],0.005 h (inactive)
same,inhibition,[17],-1% (inactive)
same,fluorescence ratio (interference),[18],1 (inactive)
same,outcome,[1],inactive
same,outcome,[19],inactive
same,log fold change Tl+ flux,[2],-0.0182 (inactive)
same,log fold change Tl+ flux,[3],-0.0275 (inactive)
same,log fold change Tl+ flux,[4],-0.0487 (inactive)
same,log fold change Tl+ flux,[5],-0.0316 (inactive)
same,log fold change Tl+ flux,[6],-0.0537 (inactive)
same,log fold change Tl+ flux,[7],-0.0157 (inactive)
COc1cccc([C@@]2(O)CCCC[C@@H]2CN(C)C)c1,log fold change Tl+ flux,[2],-0.0178 (inactive)
same,log fold change Tl+ flux,[3],-0.0331 (inactive)
same,log fold change Tl+ flux,[4],-0.0312 (inactive)
same,log fold change Tl+ flux,[5],-0.0685 (inactive)
same,log fold change Tl+ flux,[6],-0.0302 (inactive)
same,log fold change Tl+ flux,[7],0.00141 (inactive)
COc1cc(N)c(Cl)cc1C(=O)NC1CN2CCC1CC2 (centres undefined),remaining activity,[8],124% (inactive)
C=C1C[C@@H]2[C@H](CC[C@]3(C)C(=O)CC[C@@H]23)[C@@]2(C)C=CC(=O)C=C12,outcome,[1],inactive
same,log fold change Tl+ flux,[2],-0.00852 (inactive)
same,log fold change Tl+ flux,[3],0.0277 (inactive)
same,log fold change Tl+ flux,[4],0.0186 (inactive)
same,log fold change Tl+ flux,[5],-0.00349 (inactive)
same,log fold change Tl+ flux,[6],0.0308 (inactive)
same,log fold change Tl+ flux,[7],0.00258 (inactive)
Nc1ccncc1,inhibition,[9],-15.5%
same,score,[10],1.34
same,rescue above control,[11],26.7
same,cytochrome c release ratio,[12],0.88
same,inhibition of aggregation,[13],-27.8%
same,glutamate uptake change,[14],-9.57%
same,aggregation suppression score,[15],1.23
same,period change,[16],0.07 h (inactive)
same,inhibition,[17],-4% (inactive)
same,fluorescence ratio (interference),[18],0.9 (inactive)
same,remaining activity,[8],127% (inactive)
same,outcome,[19],inactive
CNCC(O)c1ccc(O)cc1 (centres undefined),period change,[16],-0.045 h (inactive)
same,inhibition,[17],-2% (inactive)
same,fluorescence ratio (interference),[18],1 (inactive)
same,outcome,[1],inactive
same,outcome,[19],inactive
same,log fold change Tl+ flux,[2],-0.0218 (inactive)
same,log fold change Tl+ flux,[3],0.0172 (inactive)
same,log fold change Tl+ flux,[4],0.0291 (inactive)
same,log fold change Tl+ flux,[5],-0.0246 (inactive)
same,log fold change Tl+ flux,[6],0.022 (inactive)
same,log fold change Tl+ flux,[7],0.0197 (inactive)
O=P1(NCCCl)OCCCN1CCCl (centres undefined),outcome,[1],inactive
same,inhibition,"[20]; BGB IC20 combo, at 0.005 µM",-4.87% and -19.5%
same,inhibition,"[20]; BGB IC40 combo, at 0.005 µM",-32.7% and -24.5%
same,inhibition,"[20]; BGB IC40 combo, at 0.05 µM",-25.4% and -42.1%
same,inhibition,[20]; at 0.5 µM,-22% (inactive) and -43% (inactive)
same,inhibition,"[20]; cisplatin combo, at 0.05 µM",-25.4% and -47.2%
same,inhibition,"[20]; cisplatin combo, at 0.5 µM",-28.2% and -28.3%
same,inhibition,"[20]; cisplatin combo, at 5 µM",-18% and -28.2%
same,inhibition,"[20]; measured here: 5 uM single agent, at 5 µM",-4.46% and 4.1%
CN[C@@H](C)[C@H](O)c1ccccc1,period change,[16],-0.07 h (inactive)
NC1=NC(=O)C(c2ccccc2)O1 (centres undefined),log fold change Tl+ flux,[2],-0.012 (inactive)
same,log fold change Tl+ flux,[3],-0.0196 (inactive)
same,log fold change Tl+ flux,[4],-0.0447 (inactive)
same,log fold change Tl+ flux,[5],0.00173 (inactive)
same,log fold change Tl+ flux,[6],0.00542 (inactive)
same,log fold change Tl+ flux,[7],-0.00885 (inactive)
NP(N)(=O)NC(=O)c1ccc(F)cc1,remaining activity,[8],91.8% (inactive)
